Whole data set: some 1,400 sequences, median “thermal melting temperature (Tm) of peptide-HLA complex” near 60, cut for the lowest 2% near 45. Many of the other results were omitted from the sample, so the lowest values are more common in it than they were.
B1: unnamed (peptide)
chain: RPTGGVGAV
B2: unnamed (peptide)
chain: SPANLPAVL
B3: unnamed (peptide)
chain: FPRAPSTSDSV
B4: unnamed (peptide)
chain: TPLGTRSGL
B5: unnamed (peptide)
chain: SPNLRLLDL
B6: unnamed (peptide)
chain: LPSPSPRISL
B7: unnamed (peptide)
chain: GSISRIYL
B8: unnamed (peptide)
chain: NVRPPNTAL
B9: unnamed (peptide)
chain: APYSRPKQL
B10: unnamed (peptide)
chain: APRGTGIVSA
B11: unnamed (peptide)
chain: IPRGADNLVAI
B12: unnamed (peptide)
chain: VPRPPSLLATL
B13: unnamed (peptide)
chain: FPQHTIASL
B14: unnamed (peptide)
chain: GPRNVLLFL
B15: unnamed (peptide)
chain: TPQQGAQTSL
B16: unnamed (peptide)
chain: TPQGFRSTL
B17: unnamed (peptide)
chain: YLRDTLLAL
B18: unnamed (peptide)
chain: VPEVTKPSL
B19: unnamed (peptide)
chain: SPRPALPALL
B20: unnamed (peptide)
chain: APILRARLLPL
B21: unnamed (peptide)
chain: YPKRPLLGL
B22: unnamed (peptide)
chain: YIDEGRLVL
B23: unnamed (peptide)
chain: GPRSSLRVL
B24: unnamed (peptide)
chain: FPRSVVEFL
B25: unnamed (peptide)
chain: LPAPKGPAL
B26: unnamed (peptide)
chain: LPTSPGPAL
B27: unnamed (peptide)
chain: KPNHTLVLL
B28: unnamed (peptide)
chain: RPADSMLNVL
B29: unnamed (peptide)
chain: RPAPLVQQL
B30: unnamed (peptide)
chain: APREHPFVL
B31: unnamed (peptide)
chain: LPRTIFPTSTI
B32: unnamed (peptide)
chain: LPHSATVTL
B33: unnamed (peptide)
chain: DPMKARVVL
B34: unnamed (peptide)
chain: IPKLPAVSF
B35: unnamed (peptide)
chain: QPRSPGPDYSL
B36: unnamed (peptide)
chain: RPKALTQVL

Target: HLA-B*07:02
Experiment: thermal melting temperature (Tm) of peptide-HLA complex; higher = more thermostable pHLA complex
Settings: C1R-B*07:02
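Note: lysates heated 10 min at 37–73 °C, complexes pulled down with pan-HLA I antibody, peptide signal by DIA-MS relative to 37 °C, Tm where half the complex is unfolded.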

Q: Which thermal melting temperature does the source give for B1 here?
A: 54.3 °C

Q: How did the thermal melting temperature turn out when B2 was run?
A: 62.6 °C

Q: How did the thermal melting temperature turn out when B3 was run?
A: 57.1 °C

Q: Which thermal melting temperature does the source give for B4 here?
A: 55.6 °C

Q: For B5, which thermal melting temperature is on record?
A: 63.4 °C

Q: Which thermal melting temperature does the source give for B6 here?
A: 60.6 °C

Q: How did the thermal melting temperature turn out when B7 was run?
A: 41.4 °C

Q: With B8 as the sequence, how does the thermal melting temperature read?
A: 56.8 °C

Q: For B9, which thermal melting temperature is on record?
A: 61.5 °C

Q: For B10, which thermal melting temperature is on record?
A: 57.4 °C

Q: How did the thermal melting temperature turn out when B11 was run?
A: 61.8 °C

Q: Which thermal melting temperature does the source give for B12 here?
A: 62.9 °C

Q: Which thermal melting temperature does the source give for B13 here?
A: 58.7 °C

Q: Which thermal melting temperature does the source give for B14 here?
A: 55.1 °C

Q: Which thermal melting temperature does the source give for B15 here?
A: 40.5 °C

Q: With B16 as the sequence, how does the thermal melting temperature read?
A: 60 °C

Q: Which thermal melting temperature does the source give for B17 here?
A: 53.6 °C

Q: B18 was tested. Which thermal melting temperature did it give?
A: 57.6 °C

Q: With B19 as the sequence, how does the thermal melting temperature read?
A: 60.2 °C

Q: B20 was tested. Which thermal melting temperature did it give?
A: 47.3 °C

Q: How did the thermal melting temperature turn out when B21 was run?
A: 61.3 °C

Q: With B22 as the sequence, how does the thermal melting temperature read?
A: 51.6 °C

Q: For B23, which thermal melting temperature is on record?
A: 58.9 °C

Q: Which thermal melting temperature does the source give for B24 here?
A: 62 °C

Q: With B25 as the sequence, how does the thermal melting temperature read?
A: 57.9 °C

Q: With B26 as the sequence, how does the thermal melting temperature read?
A: 40.6 °C

Q: Which thermal melting temperature does the source give for B27 here?
A: 59.2 °C

Q: Which thermal melting temperature does the source give for B28 here?
A: 62 °C

Q: With B29 as the sequence, how does the thermal melting temperature read?
A: 58.3 °C

Q: For B30, which thermal melting temperature is on record?
A: 61 °C

Q: B31 was tested. Which thermal melting temperature did it give?
A: 62.8 °C

Q: Which thermal melting temperature does the source give for B32 here?
A: 60.7 °C

Q: How did the thermal melting temperature turn out when B33 was run?
A: 49.3 °C

Q: How did the thermal melting temperature turn out when B34 was run?
A: 63.1 °C

Q: B35 was tested. Which thermal melting temperature did it give?
A: 57.7 °C

Q: Which thermal melting temperature does the source give for B36 here?
A: 61 °C

— the supplement of paper PMC7726561
